Laboratory results reported in PubChem BioAssay (NCATS).
For part of these data: Potency and affinity values are given separately. Activity calls are given as the source filed them. The rule behind the calls is not given here.

Experiments:
[1] = Ebola virus entry assay, green fluorescence channel
[2] = Ebola virus entry assay, blue channel fluorescence
[3] = Ebola virus entry assay, ratio channel
[4] = Ebola virus entry assay, green channel fluorescence
[5] = Ebola virus entry assay, reporter ratio channel; Channel type: primary
[6] = Ebola virus entry assay, blue channel (ratio component)
Throughout, for efficacy: 0% is about no effect.

N#Cc1cc(NC(=O)C(=O)O)c(Cl)c(NC(=O)C(=O)O)c1
inactive: efficacy [1] 18.8% | outcome [2] | outcome [3] | outcome [4] | outcome [5] | outcome [6]

O=C1OC(OC(=O)c2cccnc2Nc2cccc(C(F)(F)F)c2)c2ccccc21 (configuration not stated)
inactive: efficacy [1] -25.3% | outcome [2] | outcome [3] | outcome [4] | outcome [5] | outcome [6]

COCCOC(=O)C1=C(C)NC(C)=C(C(=O)OC/C=C/c2ccccc2)C1c1cccc([N+](=O)[O-])c1 (configuration not stated)
inactive: efficacy [1] 17.5% | outcome [2] | outcome [3] | outcome [4] | outcome [5] | outcome [6]

CC1CC(=O)NN=C1c1ccc(NCC(C)(C)NCC(O)COc2cc(Cl)ccc2C#N)cc1 (configuration not stated)
inactive: efficacy [1] 42.4% | outcome [2] | outcome [3] | outcome [4] | outcome [5] | outcome [6]

c1ccc2[nH]c(-c3cscn3)nc2c1
inactive: efficacy [1] -29.7% | outcome [2] | outcome [3] | outcome [4] | outcome [5] | outcome [6]

COC(=O)c1cc(S(N)(=O)=O)ccc1OC
inactive: efficacy [1] -31.2% | outcome [2] | outcome [3] | outcome [4] | outcome [5] | outcome [6]

CNC(=O)c1c(I)c(NC(=O)CCCCC(=O)Nc2c(I)c(C(=O)O)c(I)c(C(=O)NC)c2I)c(I)c(C(=O)O)c1I
inactive: efficacy [1] -24% | outcome [2] | outcome [3] | outcome [4] | outcome [5] | outcome [6]

C#Cc1ccc(-c2ccccc2F)cc1
inactive: efficacy [1] 15.3% | outcome [2] | outcome [3] | outcome [4] | outcome [5] | outcome [6]

O=C1NC(=O)[C@@]2(CCOc3ccc(F)cc32)N1
inactive: efficacy [1] -52% | outcome [2] | outcome [3] | outcome [4] | outcome [5] | outcome [6]

CCOc1ccccc1C(N)=O
inactive: efficacy [1] -14.9% | outcome [2] | outcome [3] | outcome [4] | outcome [5] | outcome [6]

CC(COc1ccccc1)NC(C)C(O)c1ccc(O)cc1 (configuration not stated)
inactive: efficacy [1] -32.1% | outcome [2] | outcome [3] | outcome [4] | outcome [5] | outcome [6]

CC(=O)Nc1ccn(C2COC(COC(=O)c3ccccc3)O2)c(=O)n1 (configuration not stated)
inactive: efficacy [1] -16% | outcome [2] | outcome [3] | outcome [4] | outcome [5] | outcome [6]

C=C(C)C(=O)OCC(O)CO (configuration not stated)
inactive: efficacy [1] -24.2% | outcome [2] | outcome [3] | outcome [4] | outcome [5] | outcome [6]

CC1CC(OC(=O)C(O)c2ccccc2)CC(C)(C)N1C (configuration not stated)
inactive: efficacy [1] 9.62% | outcome [2] | outcome [3] | outcome [4] | outcome [5] | outcome [6]

O=Cc1ccc(O)c(O)c1O
inactive: efficacy [1] 43% | outcome [2] | outcome [3] | outcome [4] | outcome [5] | outcome [6]

OCC(CO)N[C@H]1C[C@](O)(CO)[C@@H](O)[C@H](O)[C@H]1O
inactive: efficacy [1] -14.7% | outcome [2] | outcome [3] | outcome [4] | outcome [5] | outcome [6]

CCOC(=O)[C@H](CCc1ccccc1)N[C@@H](C)C(=O)N(CC(=O)O)C1Cc2ccccc2C1
active: AC50 [3] 20 µM | AC50 [5] 20 µM
inactive: efficacy [1] 28.2% | outcome [2] | outcome [4] | outcome [6]

COc1ccnc2c1CCCCC2S(=O)c1nc2ccccc2[nH]1 (configuration not stated)
inactive: efficacy [1] -22.9% | outcome [2] | outcome [3] | outcome [4] | outcome [5] | outcome [6]

CC(=O)Nc1ccc(S(=O)(=O)Nc2ccc([N+](=O)[O-])cc2)cc1
inactive: efficacy [1] -17.6% | outcome [2] | outcome [3] | outcome [4] | outcome [5] | outcome [6]

Nc1ccc(S(=O)(=O)Nc2cnc3ccccc3n2)cc1
inactive: efficacy [1] -10.5% | outcome [2] | outcome [3] | outcome [4] | outcome [5] | outcome [6]

O=C1Cc2cc(Cl)ccc2N1
inactive: efficacy [1] -20.6% | outcome [2] | outcome [3] | outcome [4] | outcome [5] | outcome [6]

CCCN(CCC)C(=O)C(CCC(=O)O)NC(=O)c1ccccc1 (configuration not stated)
inactive: efficacy [1] 17.5% | outcome [2] | outcome [3] | outcome [4] | outcome [5] | outcome [6]

Cc1ccc(C(C)OC(=O)C2(C)CCC(C(=O)O)C2(C)C)cc1 (configuration not stated)
inactive: efficacy [1] 24.8% | outcome [2] | outcome [3] | outcome [4] | outcome [5] | outcome [6]

C[C@H]1NCc2cc(-c3ccc4c(=O)c(C(=O)O)cn(C5CC5)c4c3OC(F)F)ccc21
inactive: efficacy [1] -19.7% | outcome [2] | outcome [3] | outcome [4] | outcome [5] | outcome [6]

COc1ccc(CCC(C)=O)cc1
inactive: efficacy [1] 11.4% | outcome [2] | outcome [3] | outcome [4] | outcome [5] | outcome [6]

CCCCOc1ccc(CC(=O)NO)cc1
inactive: efficacy [1] -9.53% | outcome [2] | outcome [3] | outcome [4] | outcome [5] | outcome [6]

Nc1nc(=O)n([C@@H]2O[C@H](CO)[C@@H](O)[C@@H]2F)cc1I
inactive: efficacy [1] -12.8% | outcome [2] | outcome [3] | outcome [4] | outcome [5] | outcome [6]

O=C(OCC(O)CO)c1ccccc1Nc1ccnc2c(C(F)(F)F)cccc12 (configuration not stated)
inactive: efficacy [1] 31.1% | outcome [2] | outcome [3] | outcome [4] | outcome [5] | outcome [6]

CCCCCC1Nc2cc(C(F)(F)F)c(S(N)(=O)=O)cc2S(=O)(=O)N1 (configuration not stated)
inactive: efficacy [1] -15.8% | outcome [2] | outcome [3] | outcome [4] | outcome [5] | outcome [6]

Nc1ccn(C2CO[C@H](CO)O2)c(=O)n1 (some centres not stated)
inactive: efficacy [1] -24% | outcome [2] | outcome [3] | outcome [4] | outcome [5] | outcome [6]

C/C(=N/NC(=O)c1ccncc1)C(=O)O
inactive: efficacy [1] -27.5% | outcome [2] | outcome [3] | outcome [4] | outcome [5] | outcome [6]

C[C@H]1COc2c(C3(N)CC3)c(F)cc3c(=O)c(C(=O)O)cn1c23
inactive: efficacy [1] 9.63% | outcome [2] | outcome [3] | outcome [4] | outcome [5] | outcome [6]

CCC(=O)Oc1ccc2c(c1)CC[C@@H]1[C@@H]2CC[C@@]2(C)[C@H]1C[C@@H](OC(=O)CC)[C@@H]2OC(=O)CC
inactive: efficacy [1] -23.4% | outcome [2] | outcome [3] | outcome [4] | outcome [5] | outcome [6]

COCCc1ccc(OCC(O)CNC(C)C)cc1 (configuration not stated)
inactive: efficacy [1] -31.6% | outcome [2] | outcome [3] | outcome [4] | outcome [5] | outcome [6]

C(=C\c1ccccc1)/CN1CCN(C(c2ccccc2)c2ccccc2)CC1
inactive: efficacy [1] 12.5% | outcome [2] | outcome [3] | outcome [4] | outcome [5] | outcome [6]

CCCCCCCCCCCCCCCCCCOCC(O)CO (configuration not stated)
inactive: efficacy [1] -25.1% | outcome [2] | outcome [3] | outcome [4] | outcome [5] | outcome [6]

OC[C@H]1O[C@@H](O[C@@H]2[C@@H](CO)O[C@](O)(CO)[C@H]2O)[C@H](O)[C@@H](O)[C@H]1O
inactive: efficacy [1] -16.4% | outcome [2] | outcome [3] | outcome [4] | outcome [5] | outcome [6]

CCC(CC)(CC(=O)Nc1cccc(/C=C/c2nc(C3CCC3)cs2)c1)C(=O)O
inactive: efficacy [1] -22.5% | outcome [2] | outcome [3] | outcome [4] | outcome [5] | outcome [6]

CCCCCCCCCCCCOS(=O)(=O)O
inactive: efficacy [1] -26.4% | outcome [2] | outcome [3] | outcome [4] | outcome [5] | outcome [6]

C1CCN2C[C@@H]3C[C@@H](CN4CCCC[C@@H]34)[C@H]2C1
inactive: efficacy [1] 13.4% | outcome [2] | outcome [3] | outcome [4] | outcome [5] | outcome [6]

OC[C@H]1O[C@@H](OCCc2ccc(O)cc2)[C@H](O)[C@@H](O)[C@H]1O
inactive: efficacy [1] -19% | outcome [2] | outcome [3] | outcome [4] | outcome [5] | outcome [6]

CCCOC(=O)c1ccc(N)cc1
inactive: efficacy [1] 7.92% | outcome [2] | outcome [3] | outcome [4] | outcome [5] | outcome [6]

CCN[C@@H]1C[C@H](N)[C@@H](OC2OC(CN)=CCC2N)[C@H](O)[C@H]1O[C@H]1OC[C@](C)(O)[C@H](NC)[C@H]1O (some centres not stated)
inactive: efficacy [1] -8.89% | outcome [2] | outcome [3] | outcome [4] | outcome [5] | outcome [6]

CN1CCN(c2cc3c(nn2)Oc2ccccc2N3C)CC1
inactive: efficacy [1] -18% | outcome [2] | outcome [3] | outcome [4] | outcome [5] | outcome [6]

CCOC(=O)C(=O)CCc1ccccc1
inactive: efficacy [1] -17.5% | outcome [2] | outcome [3] | outcome [4] | outcome [5] | outcome [6]

CCN(CC)CCNC(=O)c1cc(Br)c(N)cc1OC
inactive: efficacy [1] 15.9% | outcome [2] | outcome [3] | outcome [4] | outcome [5] | outcome [6]

CS(=O)(=O)c1ccc(-c2cn3ccccc3n2)cc1
inactive: efficacy [1] -11.6% | outcome [2] | outcome [3] | outcome [4] | outcome [5] | outcome [6]

COc1ccc([C@@H]2Sc3ccccc3NC(=O)[C@@H]2O)cc1
inactive: efficacy [1] -10.4% | outcome [2] | outcome [3] | outcome [4] | outcome [5] | outcome [6]

N[C@@H](CSSC[C@H](N)C(=O)O)C(=O)O
inactive: efficacy [1] -14.5% | outcome [2] | outcome [3] | outcome [4] | outcome [5] | outcome [6]

C[C@@H]1C[C@H]2[C@@H]3CCC4=CC(=O)C=C[C@]4(C)[C@@]3(F)[C@@H](O)C[C@]2(C)[C@H]1C(=O)CO
inactive: efficacy [1] 20.4% | outcome [2] | outcome [3] | outcome [4] | outcome [5] | outcome [6]

NC[C@H]1O[C@H](O[C@H]2[C@H](O)[C@@H](O[C@H]3O[C@H](CO)[C@@H](O)[C@H](N)[C@H]3O)[C@H](N)C[C@@H]2N)[C@H](N)[C@@H](O)[C@@H]1O
inactive: efficacy [1] -12.5% | outcome [2] | outcome [3] | outcome [4] | outcome [5] | outcome [6]

O=C1N(c2ccccc2)c2ccccc2C1(Cc1ccncc1)Cc1ccncc1
inactive: efficacy [1] 21.1% | outcome [2] | outcome [3] | outcome [4] | outcome [5] | outcome [6]

CCCCN(CCCC)C(C(N)=O)c1ccc(OC)cc1 (configuration not stated)
inactive: efficacy [1] 14.3% | outcome [2] | outcome [3] | outcome [4] | outcome [5] | outcome [6]

CC(C)C(=O)Nc1cccc(C2CN3CCSC3=N2)c1 (configuration not stated)
inactive: efficacy [1] -12.5% | outcome [2] | outcome [3] | outcome [4] | outcome [5] | outcome [6]

C#C[C@]1(O)CC[C@H]2[C@@H]3CCC4=CC(=O)CC[C@@H]4[C@H]3CC[C@@]21C
inactive: efficacy [1] -11.7% | outcome [2] | outcome [3] | outcome [4] | outcome [5] | outcome [6]

Nc1c(NC/C=C\COc2cc(CN3CCCCC3)ccn2)c(=O)c1=O
inactive: efficacy [1] -32.1% | outcome [2] | outcome [3] | outcome [4] | outcome [5] | outcome [6]

COc1ccc2c(c1OC)C(=O)O[C@@H]2[C@H]1c2c(cc3c(c2OC)OCO3)CCN1C
inactive: efficacy [1] -21% | outcome [2] | outcome [3] | outcome [4] | outcome [5] | outcome [6]
